Screens as filed in PubChem BioAssay.
SARS PLpro yeast: qHTS of Yeast-based Assay for SARS-CoV PLP. S. cerevisiae expressing SARS-CoV PLpro, growth rescue. Potency, µM (doses to about 32.9 µM), without a hit: top-dose activity, positive = growth rescue, actives largely listed as activators. 0.19% of 330,000 active; calls by dose curve; further: 0% is about no effect; nearly all actives have a fitted effect of over 55% in size
Pf growth 48h: Primary qHTS for delayed death inhibitors of the malarial parasite plastid, 48 hour incubation; P. falciparum luciferase growth in erythrocytes, 48 h; Potency, µM (highest dose often 28.7 µM), for inactives: top-dose activity change, negative = inhibition, most hits filed as inhibitors; 5.9% of 310,000 active; further: on the % scale 0 is the no-effect control and ±100 the full control effect
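Compounds are pin-transferred into medium, infected erythrocytes (2% hematocrit, 0.1% parasitemia final) are added, and plates sit one parasite generation at 37 C in 5% CO2. Detection reagent is then added and luminescence measured.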
Pf growth 96h: Primary qHTS for delayed death inhibitors of the malarial parasite plastid, 96 hour incubation; P. falciparum luciferase reporter growth, 96 h; 6.9% of 320,000 active; Potency, µM (series often up to 28.7 µM), for inactives: at the highest dose activity change, negative = inhibition, hits mostly inhibitors; further: on the % scale 0 is the no-effect control and ±100 the full control effect
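Parasite growth measured via integrated firefly luciferase reporter in P. falciparum. Infected erythrocytes at 2% hematocrit, 0.05% parasitemia final were treated 96 hours at 37 C under 5% CO2, and luminescence was read.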
Sm TGR block: qHTS Assay for the Inhibitors of Schistosoma Mansoni Peroxiredoxins; 3% of 360,000 active; Potency, µM (titrated, usually from 114 µM), for the others: at the top dose activity change, negative = inhibition, most hits filed as inhibitors; Schistosoma mansoni thioredoxin glutathione reductase (TGR), Q962Y6; AID 485364, 2010; purified TGR, DTNB reduction, TNB absorbance 405 nm; further: on the % scale 0 is the no-effect control and ±100 the full control effect; nearly all actives have a fitted effect of over 60% in size
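TGR 20 nM + NADPH 100 uM (dispensed conc.), cpd preinc 15 min RT; start with NADPH (500 uM addition) then DTNB (15 mM addition). Kinetic TNB absorbance, 405 nm filter. Four-parameter Hill fit across titration.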
An asterisk follows results filed as active; ? = inconclusive; nt = not tested or not shown; [ ] = dose if it differs, or a comment. Only some compounds are listed: those with a hit (about 12% of all), similar ones and a draw of the others. Unless noted, the call rests on the fitted dose curve; in most records, active means well fitted curve in the direction sought with a large enough effect; inconclusive means small, poorly fitted or top-dose-only effect, or another doubt; inactive means no such curve, though single readings can be large; an effect the other way counts as inactive or inconclusive. Potency means the concentration at half of the fitted maximal effect.

SMILES	SARS PLpro yeast	Pf growth 48h	Pf growth 96h	Sm TGR block
CCN1CCN(Cc2ccc(NC(=O)c3cc(NC(=O)c4ccno4)cc(OC)c3)cc2C(F)(F)F)CC1	-1.7%	?	0.828µM*	8.1%
CCOC(=O)c1[nH]c(C)c(/C(O)=C2\C(=O)C(=O)N(CCN(C)C)C2c2ccco2)c1C (stereo unspecified)	2.1%	8.9%	nt	56.2µM*
CCC(Oc1ccccc1)C(=O)Nc1cc(Cl)ccc1-n1cncn1 (stereo unspecified)	0.4%	4.15µM*	11.7µM*	-2.5%
CCc1ccc(NC(=O)COc2ccc(/C=C(/C#N)c3nc4ccccc4[nH]3)cc2OC)cc1	17.5%	2.62µM*	?	-12.2%
COc1ccc(C(=O)Nc2cccc(C(=O)O)c2)cc1S(=O)(=O)N1CCCC1	3.8%	118.9%	1.2%	2.5%
CC1=CC(=NOC(=O)/C=C/c2ccccc2)C=C(C)C1=O	-2.2%	?	-45.5%	-25.7%
O=C(Nn1cnnc1)c1ccc(Cl)c(Cl)c1	-7.1%	13.9%	1.3%	-1.2%
CC(NCc1ccccc1)c1ccccc1O (stereo unspecified)	0.9%	1.65µM*	10.4µM*	5.6%
O=C(NCCc1ccc(Cl)cc1)C1COc2ccccc2O1 (stereo unspecified)	-14.1%	2.4%	-1.6%	-28.9%
Cc1cc(C)c(S(=O)(=O)N/N=C/c2ccc([N+](=O)[O-])o2)c(C)c1	-6.4%	7.2%	-14.2%	7.08µM*
CN(C)CCn1nnnc1SCC1=C(C(=O)O)N2C(=O)[C@@H](NC(=O)Cc3csc(N)n3)[C@H]2SC1	nt	11.3%	13.4%	31.6µM*
CC(C)Cc1nn2c(=O)cc(COC(=O)c3cccc(NC(=O)CCc4ccccc4)c3)nc2s1	nt	nt	nt	3.9%
CCOc1cccc(-c2cc(-c3n[nH]c(=S)n3CC)c3ccccc3n2)c1	-24.4%	13.1µM*	11.7µM*	-1.6%
CN1CCN(C2=Cc3ccc(Cl)cc3Sc3ccc(F)cc32)CC1	-20.9%	13.1µM*	11.7µM*	0.7%
CC1CCCCN1CCNC(=O)c1ccc2c(=O)n(CCc3ccccc3)c(=O)[nH]c2c1 (stereo unspecified)	-1.2%	-18.3%	-15.5%	-25.1%
CC1=CN2C(=N)/C(=C/c3ccc([N+](=O)[O-])o3)C(=O)N=C2S1	-95.5%	13.9%	-26.8%	3.55µM*
CCCCC(=O)Nc1nnc(SCc2cc(=O)n3cc(C)ccc3n2)s1	nt	nt	nt	-1.5%
O=C(NCc1ccc(Cl)cc1)c1cc(S(=O)(=O)N2CCCCC2)c[nH]1	-1.7%	?	20.1%	5.6%
C/C(=C\c1ccccc1F)C1Nc2cccc3cccc(c23)N1	-1.8%	-2.3%	?	?
CCN1C(=O)/C(=C\c2ccc(-c3ccc([N+](=O)[O-])cc3OC)o2)SC1=Nc1cccc(C(=O)O)c1	-1.0%	-5.1%	?	35.5µM*
COc1ccc(S(=O)(=O)N2CCN(C(=O)c3cc(-c4ccc(Br)cc4)n[nH]3)CC2)cc1OC	-5.2%	9.28µM*	?	5.9%
O=C(O)/C=C\C(=O)NNC(=O)c1cc(-c2ccccc2)n[nH]1	-1.7%	9.7%	44.0%	22.4µM*
O=C1OCCC1Sc1nc2ccccc2n1-c1ccccc1 (stereo unspecified)	1.5%	nt	11.7µM*	-21.8%[11.4 µM]
c1ccc(Nc2nc(-c3ccccn3)cs2)cc1	nt	6.2%	-47.6%	0.0%
CC(C)CNC(=S)NNC(=O)c1csc2c1CCC(C)C2 (stereo unspecified)	0.3%	nt	6.57µM*	-14.0%
SMILES	SARS PLpro yeast	Pf growth 48h	Pf growth 96h	Sm TGR block
COc1cnn(-c2ccccc2)c(=O)c1SCc1ccc(Cl)cc1Cl	-1.2%	?	?	0.0%
COc1cc(NC(=O)CN2C(=O)COc3ccc(S(=O)(=O)N4CCCC4)cc32)cc(OC)c1	-2.1%	?	0.415µM*	-7.6%
O=C(/C=C/c1ccco1)NCCc1ccccc1	0.2%	99.5%	?	7.94µM*
NC(=O)C1CC(=O)N(CCc2ccc(F)cc2)C1 (stereo unspecified)	4.2%	-5.1%	-1.0%	-1.8%
CC1CN(C(=O)COC(=O)c2ccc(Cl)c(S(=O)(=O)N3CCCCC3)c2)CC(C)O1 (stereo unspecified)	-0.7%	-4.9%	-16.9%	-0.6%
COC(=O)[C@@]12CCCCN1[C@H](c1ccc(-c3cc(C(C)=O)cs3)cc1)[C@H]1C(=O)N(C)C(=O)[C@H]12	-1.9%	?	2.0%	-18.6%
COc1ccc(NC(=O)c2c(NC(=O)CNCc3ccco3)sc3c2CCC3)cc1	-2.3%	2.62µM*	?	1.1%
COC(=O)c1cc(CSC(=N)N)ccc1OCCC(C)C	-0.3%	4.65µM*	6.57µM*	13.2%
CC(=O)/C=C/c1ccccc1Oc1c(F)c(F)nc(F)c1F	-0.6%	?	9.28µM*	-0.9%
C=CCc1c(C)nc2c(C)cccc2c1SC(=N)N	1.0%	?	14.7µM*	-1.7%
COc1cc(CNCCSc2nnnn2C)cc(Br)c1OCc1ccccc1F	-2.0%	-2.5%	nt	-2.9%
c1ccc(-c2cnnc(SCc3cn4cccnc4n3)n2)cc1	-6.5%	10.4µM*	9.28µM*	0.0%
CC1CCCCN1c1nc(-c2ccncc2)nc2ccccc12 (stereo unspecified)	-13.0%	8.28µM*	3.6%	3.7%
O=C1Cc2ccccc2N1c1c(Cl)cccc1Cl	5.5%	-28.9%	3.29µM*	-1.3%
CCOc1cc2nc(-c3ccc(OC)c(OC)c3)nc(NCCCN3CCOCC3)c2cc1OC	2.7%	nt	0.0738µM*	0.0%
CCOC(=O)c1c(C)nn(-c2ccc(NC(=O)/C=C/C(=O)O)cc2)c1C	-5.8%	2.8%	11.8%	50.1µM*
CCC1Nc2ncnc(N3CCOCC3)c2N(Cc2ccc(OC)cc2)C1=O (stereo unspecified)	-2.8%	nt	nt	nt
CCCC(=O)N(CCN1CCOCC1)c1nc2cc(C)c(C)cc2s1	7.7%	149.5%	87.7%	-7.7%
Cc1cccc(-c2nc3c(cnn3-c3ccccc3)c(=O)n2-c2ccc(Cl)cc2)c1	nt	nt	nt	9.2%
CC(C)NCC(O)COC1C2CC3CC(C2)CC1C3 (stereo unspecified)	-0.2%	8.28µM*	4.0%	6.1%
O=C(/C(=C/c1ccncc1)n1ccnc1)c1ccc(Cl)cc1Cl	-0.1%	?	?	-29.1%
CCOC(=O)C1CCN(C(=O)c2ccc(OC)cc2OC)CC1	3.1%	4.1%	13.1µM*	-2.3%
COc1ccc(N2C(=O)c3cc4ccccc4cc3C2=O)cc1	0.2%	1.1%	10.4µM*	11.7%
CCOC(=O)c1c(CN2CCN(C)CC2)n(-c2ccccc2)c2cc(Br)c(O)cc12	0.6%	?	?	-3.3%
Cc1ccc2[nH]c3c(c2c1)CCCC3C(N)=O (stereo unspecified)	7.9%	25.4%	-7.4%	-11.0%
COc1cc(/C=C\C(=O)NCc2ccc3[nH]c(C)cc3c2)cc(OC)c1OC	8.5%	11.7µM*	13.1µM*	-21.0%
CN(Cc1ccccc1)C(=O)CSc1nc2ccsc2c(=O)n1-c1ccc(F)cc1	nt	nt	nt	-4.3%
Cc1ccc(C(C(=O)NCc2ccco2)N(Cc2ccco2)C(=O)CNC(=O)c2ccco2)cc1 (stereo unspecified)	-10.2%	-5.0%	6.57µM*	44.7µM*
CNC(=S)c1cc(C(C)(C)C)c(O)c(C(C)(C)C)c1	-0.6%	?	?	-0.3%
